Consider 48 compounds from ChEMBL document CHEMBL3988442, “University of Dundee, Small-Polar-MMV Screening Library” (2021).

This assay concerns Trypanosoma brucei. Description: Trypanosoma brucei 72 hour study. It counts as functional, organism-based. Set-up: scale not given: in the data most compounds retested in dose-response had high values.

The structures appear in SMILES notation. In all, about 66,000 compounds went through this assay and about 960 (1.5%) showed an effect of 50% or more. For the sample, strong results were picked, then their nearest neighbours and some compounds at random.

On to `CCC(CC)C(=O)NCCc1ccn(-c2ccccc2)n1`, for which the “Percent Effect” value (10 µM) was -35.97%. Turning to `COCCNC(=O)NCCc1ccn(-c2ccccc2)n1`, the “Percent Effect” value (30 µM, 30.03 µM) worked out at 42.02%. Still for that read-out and setting: the value for `CC(C)CC(=O)NCCCc1cc(N)n(-c2ccccc2)n1` was -23.13%; that for `CC(C)(C)C(=O)NCCc1ccn(-c2ccccc2)n1` was 103.6%; that for `O=C(CCNc1ncccn1)NCCc1ccn(-c2ccccc2)n1` was 19.3%. For `CC(C)(CNC(=O)NCCc1ccn(-c2ccccc2)n1)C(N)=O`, for the setting “10 µM”, the “Percent Effect” value is recorded as -34.81%. The same measure, in the same setting: in the case of `CC(C)(C)C(=O)NCCC(=O)NCCc1ccn(-c2ccccc2)n1` it was -35.6%; in that of `CC(C)c1nc(C2CCCN2Cc2nnc(C3CCC3)o2)no1` (centres undefined), -24.2%.

Consider `CN(C)CC(=O)N1CCCC1c1cncc(Oc2ccc(F)cc2)n1` (centres undefined), for which the “Percent Effect” value (30.3 µM, […]) is -19.56%. In the case of `COc1c(C2CCCN2C(=O)c2ccc(C#N)c(C)n2)c(C)nn1C` (centres undefined), the “Percent Effect” value was -24.86% (10 µM) and 0.3708% (30.3 µM, […]).

On to `CCc1nc(CSc2nnc(N)n2C2CC2)no1`, for which, for the setting “30.3 µM, […]”, the “Percent Effect” value was -10.47%. The same measure, in the same setting: in the case of `Cc1ccccc1Cc1nc(CSc2nnc(N)n2C)no1` it was 30.54%. The same measure, in the same setting: the value for `Cc1ccccc1Cc1nc(CSc2nnc(N)n2C2CC2)no1` was 69.45%. As to `O=C1NCCN1C1CCN(CCOc2ccccc2F)CC1`, for the setting “10 µM”, the “Percent Effect” value is -33.22%. For `Cc1ccc(CN2C[C@@H]3CCCO[C@@H]3[C@H](N(C)Cc3ccco3)C2)o1.O=C(O)C(F)(F)F.O=C(O)C(F)(F)F`, the “Percent Effect” value (30 µM, 30.03 µM) was 25.08%. On the same count and under the same terms, in the case of `CCCN1CCCn2c(nc(CNC(=O)c3cnoc3C)cc2=O)C1.O=C(O)C(F)(F)F` it was 19.21%. For the compound `CC(C)c1ccc(C(CN)N2CCc3sccc3C2)cc1` (centres undefined), under “30.3 µM, […]”, the “Percent Effect” value is reported as 99.87%. Turning to `Cc1nc(-c2ccccc2)cc(C2CCNCC2)n1.Cl`, under “30.3 µM, […]”, the “Percent Effect” value was -24.18%. On to `O=C(O)C(F)(F)F.O=C(O)C(F)(F)F.c1coc(CN2C[C@@H]3CN(Cc4ccoc4)CCO[C@@H]3C2)c1`, for which the “Percent Effect” value (30.3 µM, […]) came to -14.62%.

With `COCCO[C@H]1CCN(C(=O)NC2CC2)[C@H]1Cc1cnn(C)c1`, the “Percent Effect” value (30 µM, 30.03 µM) is on record as -38.19%.

Take `CO[C@@H]1CCN(c2nnc(C)s2)C[C@@H]1Cc1ccccc1.O=C(O)C(F)(F)F`: under “30.3 µM, […]”, the “Percent Effect” value was -5.303%.

Consider `CCC(=O)NCC(c1ccc(SC)cc1)N1CCc2sccc2C1` (centres undefined), for which, under “30.3 µM, […]”, the “Percent Effect” value is -2.044%.

Regarding `CCn1nnc2c1C(COCCN(C)C)CN(Cc1ccc(C)s1)C2.O=C(O)C(F)(F)F.O=C(O)C(F)(F)F` (centres undefined), the “Percent Effect” value (30.3 µM, […]) is on record as -26.69%. The same measure, in the same setting: the value for `O=c1c(CN2CC3CCCN3C[C@@H]2CCO)coc2ccc(Cl)cc12` (some centres undefined) was -20.01%. Consider `Cc1nc(-c2ccccc2)sc1C(=O)N(C1CC1)C1CC(=O)NC1=O` (centres undefined), for which the “Percent Effect” value (30 µM, 30.03 µM) is given as 37.33%. The same measure, in the same setting: in the case of `COc1ccccc1CNC(=O)Cn1ncc2c1c(C)nn2C` it was 68.66%. Same read-out and setting: in the case of `CN(C)Cc1cn2c(n1)CN(C(=O)Cc1ccsc1)CC2.O=C(O)C(F)(F)F` it was -42.4%.

Take `COc1ccc(C[C@H]2CN(C(=O)CN(C)C)CC[C@H]2OC)cc1.O=C(O)C(F)(F)F`: the “Percent Effect” value (30.3 µM, […]) is 4.427%. The same measure, in the same setting: the value for `Cc1nccn1CCCn1cncc1-c1ccc2c(c1)CC(C)N2C.Cl` (centres undefined) was -10.42%; that for `CNC(=O)[C@@H]1C[C@H]2CN(C(=O)c3ccco3)C[C@H]2N1C(C)C.O=C(O)C(F)(F)F` was -12.88%. Regarding `CCc1ccc(CN2C[C@@H]3COC[C@H](NS(C)(=O)=O)[C@@H]3C2)o1.O=C(O)C(F)(F)F`, the “Percent Effect” value (30.3 µM, […]) was -9.462%.

In the case of `Cc1nc(-c2ncc(C(=O)NCCNc3ncccc3C)c(O)n2)cs1`, the “Percent Effect” value (30 µM, 30.03 µM) is -1.041%.

Take `Cc1nc(Nc2cnccn2)cc(C2CCCN2)n1.Cl` (centres undefined): the “Percent Effect” value (30.3 µM, […]) is on record as -13.8%.

With `C=Cc1ccc(CN2CCCC3(CNC(=O)c4ccccc4O3)C2)cc1` (centres undefined), the “Percent Effect” value (30.3 µM, […]) is 79.56%. `Cc1nnc(CN2CCCC(CCc3ccccc3C(F)(F)F)C2)o1` (centres undefined): the “Percent Effect” value (30.3 µM, […]) is 32.35%.

`Cl.Cl.O=C([C@@H]1CSCN1)N1CC2(CCNCC2)c2cc(Cl)ccc21`: for the setting “30.3 µM, […]”, the “Percent Effect” value came to -15.46%.

Regarding `CC(C)Oc1cc(N2C[C@@H](C)O[C@@H](C)C2)nc(N)n1`, where the note is “30.3 µM, […]”, the “Percent Effect” value is -11.25%. Same read-out and setting: the value for `CSc1nccc(N2CCC3(CCCN(CCc4ccccc4)C3)C2)n1` (centres undefined) was 100.6%; that for `Cc1cnn(C2CN(Cc3nnc(C4CC4)o3)C2)c1` was 93.44%.

On to `CN(C)[C@@H]1CN(Cc2ccccn2)C[C@H]1c1cn(C)c2ccccc12.Cl`, for which the “Percent Effect” value (30.3 µM, […]) is listed as 22.59%.

Regarding `Cc1cc(C)n(CC2CN(Cc3nc4ccccc4s3)CCO2)n1` (centres undefined), the “Percent Effect” value (30.3 µM, […]) is given as 18.1%. For `Cc1nc(CN2CCCC(CCc3ccccc3C(F)(F)F)C2)no1` (centres undefined), the “Percent Effect” value (30.3 µM, […]) amounted to 87.44%.

On to `CN(CC1COc2ccccc2O1)C(=O)c1ccc(-c2cn[nH]c2)nc1` (centres undefined), for which the “Percent Effect” value (30 µM, 30.03 µM) is 34.02%. The same measure, in the same setting: in the case of `O=C(O)C(F)(F)F.O=C([C@@H]1CCO[C@@H]2CCN(CC3CCOCC3)C[C@H]21)N1CCCO1` it was -11.19%. On to `CNC(=O)CN1CC[C@H]2CN(C(=O)c3ccoc3)C[C@H]2C1.O=C(O)C(F)(F)F`, for which, where the note is “30.3 µM, […]”, the “Percent Effect” value came to -45.09%. Turning to `C/C=C(\C)CN(CCN1CCOCC1)Cc1ccco1`, the “Percent Effect” value (30.3 µM, […]) is -0.5994%.

As for `CCN(CC)Cc1cc(=O)n2c(n1)CN(C(=O)c1ccc[nH]1)CCC2`, for the setting “30.3 µM, […]”, the “Percent Effect” value is 11.69%. In the case of `O=C(CC1CCCC1)N1CCn2cc(Cn3cccn3)nc2C1.O=C(O)C(F)(F)F`, the “Percent Effect” value (30.3 µM, […]) is -840.1%.
